FBW7 act – human FBW7 E3 ligase activation, primary screen; Q969H0; AlphaScreen FBW7–phospho-cyclin E peptide binding, activator screen; normalized activity (activation), % at 26.1 µM; hit rate 0.13% among 650,000; AID 1259310; in the data active = normalized activity above about 1.9%;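 note: purified mutant Fbw7 with reduced substrate affinity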
GPR151 activ – activators of human GPR151 | Q8TDV0 | PathHunter beta-arrestin GPR151 cells, luminescence | activation, % at 11.2 µM | hit rate 1% among 650,000; in the data active = activation above about 4.9%;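 note: 0% = median of compound wells and 100% = cells with positive control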
Target sequence (Q8TDV0 whole entry, looked up): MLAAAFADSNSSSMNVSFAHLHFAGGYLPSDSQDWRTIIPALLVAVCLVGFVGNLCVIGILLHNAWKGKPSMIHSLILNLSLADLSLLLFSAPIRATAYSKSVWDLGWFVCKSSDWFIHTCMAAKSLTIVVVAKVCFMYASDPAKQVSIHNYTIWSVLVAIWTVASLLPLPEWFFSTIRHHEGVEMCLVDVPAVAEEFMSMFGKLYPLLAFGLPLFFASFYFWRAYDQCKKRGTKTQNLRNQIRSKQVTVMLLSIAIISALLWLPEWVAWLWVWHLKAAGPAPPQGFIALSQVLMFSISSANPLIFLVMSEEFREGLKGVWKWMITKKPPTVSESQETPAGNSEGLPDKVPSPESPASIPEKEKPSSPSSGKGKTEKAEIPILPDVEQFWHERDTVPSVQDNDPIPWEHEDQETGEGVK
TEAD-YAP block – TEAD-YAP interaction inhibition | inhibition, % at 9.12 µM | hit rate 1.4% among 640,000 | AID 1259422 | HEK-TIYL cells, TEAD-Gal4/YAP UAS-luciferase luminescence; in the data active = inhibition above about 32%;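 note: 0% = median of test compound wells and 100% = reference inhibitor wells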
MITF inh – inhibitors of human MITF; O75030; AlphaScreen MITF homodimerization, bead proximity signal; inhibition, % at 2.6 µM; hit rate 0.91% among 650,000; in the data active = inhibition above about 50%;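 note: 0% = vehicle wells with protein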
Numbers without * were called inactive; . = no result given. This is a sample that favours compounds with a hit; in the whole collection about 3.5% have one here.

SMILES | FBW7 act | GPR151 activ | TEAD-YAP block | MITF inh
O=C1c2ccccc2C(=O)c2c1nc1ccccn21 | 0 | -2 | 3 | -11
S=C(NCc1ccncc1)Nc1cccc(Cl)c1 | 0 | 1 | 3 | -14
O=C1OC(OC(=O)c2ccccc2)C(Nc2cccc(O)c2)=C1Cl (configuration not stated) | 2.4* | -1 | 2 | 11
O=C1Cc2ccccc2N1C1CCN(CC(O)COc2ccccc2)CC1 (configuration not stated) | 0 | 1 | 36* | 1
COc1cc2ncnc(NC3CCN(Cc4ccccc4)CC3)c2cc1OC | . | -4 | . | .
Cc1ccc(-c2nc(N)sc2-c2ccc([N+](=O)[O-])cc2)cc1 | 0 | 1 | 37* | 11
C=C(C)CN1C(=O)NC(CC)(C2CCN(CC3=CC[C@H]4C[C@@H]3C4(C)C)CC2)C1=O (some centres not stated) | 0 | 2 | 43* | 11
COc1cccc2c1C(=O)c1c(O)c3c(c(O)c1C2=O)C[C@@](O)(C(=O)CO)C[C@@H]3O[C@H]1C[C@H](N)[C@H](O)[C@H](C)O1 | 0 | -3 | 92* | 44
O=C(NCCO)C(=O)NCC1OCCCN1S(=O)(=O)c1ccc(Cl)cc1 (configuration not stated) | 0 | 1 | -2 | -1
Cc1cccc(-c2c(C#N)cnc3cc(C)nn23)c1 | 0 | 0 | 33* | -7
O=C(CSc1nnc(NC(=O)Cc2ccccc2)s1)NCC1CCCO1 (configuration not stated) | 0 | -1 | -7 | -6
COc1ccc2c(c1)-c1c(ssc1=S)C(C)(C)N2C(=O)CSc1nnc(C)s1 | 0 | -1 | 34* | 19
COc1cccc(NC(=O)c2ccc(-c3cc(C)cs3)nc2N2CCOCC2)c1 | 0 | 0 | -6 | -5
COc1ccc(Cl)cc1/C=N/NC(=O)c1ccc(C)nc1 | 0 | 1 | -2 | -3
CC(=O)Oc1cccc(N2Cc3ccccc3C2=O)c1 | 0 | -5 | 73* | -2
CC(=O)NCC1CCC2(CCN(Cc3ccc4ccccc4c3)CC2)O1 (configuration not stated) | 0 | 0 | -7 | -5
CCCNC(=O)CCc1nc(-c2ccccc2Cl)no1 | 0 | -1 | 3 | -3
O=C(O)c1ccc(N2C(=O)C3C4C=CC(C5CC45)C3C2=O)cc1 (configuration not stated) | 1 | 0 | -1 | 47
COc1cc(OC)c(OC)cc1CN1CCN(c2ccc(F)cc2)CC1 | 0 | 1 | 0 | 44
Cc1ccc(OCCCN2CCNCC2)c([N+](=O)[O-])c1 | 0 | 0 | 4 | 37
COC(=O)C1=CN(Cc2ccc(Cl)cc2)C=C(C(=O)OC)C1c1cc2c(cc1Br)OCO2 | 0 | -1 | 1 | -6
Cc1cccc2cc(CN(CC3CCCO3)C(=O)c3n[nH]c4c3CCC4)c(N(C)C)nc12 (configuration not stated) | 0 | 0 | -5 | -5
Cc1cc(C)nc(Nc2ccc(C)c([N+](=O)[O-])c2)n1 | 0 | 0 | -13 | 21
O=C(NCCCN1CCOCC1)c1ccc([N+](=O)[O-])cc1 | 0 | -1 | 6 | -5
CN(C)CCN(C)c1nc([C@H](N)Cc2cccc(F)c2)nc2ccc(-c3cn[nH]c3)cc12 | 2.7* | 0 | -1 | 30
SMILES | FBW7 act | GPR151 activ | TEAD-YAP block | MITF inh
OCCNc1nc(N2CCOCC2)nc2c1ncn2-c1ccccc1 | 0 | 0 | 48* | 5
O=C(Nc1ccncc1)c1ccc2c(c1)C(=O)N(C1CCCCC1)C2=O | 0 | 0 | 32* | -9
Cc1ccc(/C=N/NC(=O)c2cc(C(C)C)[nH]n2)cc1 | 0 | 0 | 36* | -3
CC(=O)CCc1ccc(OCCCCN2CCN(C)CC2)cc1 | 0 | 1 | 5 | -5
O=C(NCc1cccnc1)/C(=C/c1ccc(-c2ccc(Br)cc2)o1)S(=O)(=O)c1ccccc1 | 0 | 0 | 35* | 2
c1cncc(-c2nc3c4ccccc4nc(N4CCC(N5CCCCC5)CC4)n3n2)c1 | 0 | 0 | 46* | 1
CCOc1ccccc1OCC(=O)N/N=C/c1ccc(O)c([N+](=O)[O-])c1 | 0 | 0 | 55* | 0
COc1ccc(-n2c(SCC(=O)N3CCCC3)nnc2-c2c[nH]c3ccccc23)cc1 | 0 | -1 | -1 | 19
O=C(O)/C=C/c1ccc(O)c(O)c1 | 0 | 0 | -5 | 46
COc1ccc(C(=O)[C@@H]2[C@@H](c3ccsc3)C(C#N)(C#N)[C@H]3C=Cc4ccccc4N23)cc1 | 0 | 4 | 60* | 15
O=c1oc2ccccc2cc1-c1cn2ccccc2n1 | 0 | -11 | 75* | 1
O=C(CCCc1ccccc1)c1ccc2c(c1)OCCO2 | 0 | -4 | 91* | 7
Cn1c(/C=C/c2ccccc2)nc2ccccc21 | 0 | -11 | 93* | -2
CN1CC[C@@H](Oc2cc(C(=O)Nc3ccc4[nH]ncc4c3)ccn2)C1 | 0 | 0 | 52* | 0
Cc1ccc(-c2cccc3cnc(Nc4ccc(C(=O)N5CCCC5)cc4)nc23)cn1 | 0 | -2 | 50* | 9
CCOC(=O)c1ccc(NC(=O)c2cccc(S(=O)(=O)N(CC)CC)c2)cc1 | 0 | 1 | 43* | 5
Cc1cccc(-c2nc3s/c(=C\c4ccco4)c(=O)n3n2)c1 | 0 | 1 | 1 | 9
Oc1cccc(-c2cnc(NCc3ccc(Cl)c(Cl)c3)c3nccn23)c1 | 0 | 1 | 0 | -12
COc1ccc(-c2nnc(C3CCN(S(=O)(=O)c4cccc(C#N)c4)CC3)o2)cc1 | 0 | -1 | -6 | -6
CC(C)[C@@H](CO)Nc1ccc2ncc(-c3cccc(F)c3)n2n1 | 0 | 0 | 14 | -9
NCCOc1cc(C(=O)Nc2ccc3[nH]ncc3c2)ccn1 | 1 | -1 | 72* | 5
C/C(=N\NC(=O)c1cc(-c2ccc(Br)cc2)n[nH]1)c1ccccc1O | 0 | -1 | -9 | 13
CC(=O)Oc1ccc(/C(C)=N/NC(=O)c2ccco2)cc1 | 0 | -3 | -50 | 12
COc1ccccc1N1CCN(C(=O)c2sc3ncnc(N4CCN(c5ccccn5)CC4)c3c2C)CC1 | 0 | -1 | 35* | -5
CC(C)c1ccccc1NC(=O)COC(=O)c1ccc([N+](=O)[O-])o1 | 0 | -2 | 14 | 6
SMILES | FBW7 act | GPR151 activ | TEAD-YAP block | MITF inh
CC(=O)N(C1=C(N2CCCCC2)C(=O)c2ccccc2C1=O)c1cccc(Cl)c1 | 0 | 0 | -2 | 56*
CN(c1ncccc1CNc1cc(Nc2ccc3c(c2)CC(=O)N3)ncc1C(F)(F)F)S(C)(=O)=O | 0 | 0 | 35* | 2
Cc1cccc(NC(c2cccc(F)c2)c2ccc3cccnc3c2O)n1 (configuration not stated) | 0 | -1 | 40* | 5
COc1cc(Br)cc(/C=C2\SC(=S)NC2=O)c1OC | 0 | 0 | 6 | 4
CCc1ccc(NC(=O)c2nn3c(C(F)(F)F)cc(-c4ccccc4)nc3c2Br)cc1 | 0 | 1 | -11 | 8
CCOC(=O)c1c(C(C)(C)C)oc2ccc(OS(C)(=O)=O)cc12 | 0 | -1 | -13 | -12
CCOC(=O)c1cnc2ccc(OC)cc2c1Nc1ccccc1C | 0 | 0 | -5 | 3
O=C(Nc1ccccc1)c1cccc(S(=O)(=O)N2CCCc3ccccc32)c1 | 0 | 3 | 3 | 6

Compound activity as filed in PubChem BioAssay.
